# PubChem BioAssay
# Calls of active or inactive are those of the source.
# Assays:
# Albumin (Bos taurus) = Albumin (Bos taurus) (UniProt P02769); test: bovine serum albumin binders on microarray, profiling panel, artefact control for SMM control protein annotation, biochemical, small-molecule microarray, Alexa647 label, 635/667 nm fluorescence (AID 1118); conditions: BSA-A647 binding, fluorescence 635 nm, higher = more signal;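 note: score merges 667 nm emission intensity and signal-to-noise per printed compound spot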
# [1] = small-molecule microarray binders of probe aXIP, primary screen, biochemical, NeuroSMM set, 635/667 nm fluorescence (AID 1119); conditions: higher = more signal, called active from +8 up or from −8 down;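 note: probe is the protein aXip251-270 applied at 1 µg/mL to compound-printed slides; binding of probe to printed compounds measured as 667 nm fluorescence plus signal to noise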
# [2] = small-molecule binders of probe aNOTCH3, primary screen, biochemical, small-molecule microarray, 635/667 nm fluorescence (AID 1120); conditions: higher = more signal;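 note: probe is a biotin-tagged antibody raised against NOTCH3 rather than NOTCH3 protein; score merges spot fluorescence near 667 nm with spot signal to noise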
# [3] = small-molecule binders of probe aNOTCH2, primary screen, biochemical, small-molecule microarray, 635/667 nm fluorescence (AID 1121); conditions: higher = more signal;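 note: score merges feature fluorescence read at 667 nm with its signal to noise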
# [4] = target: Carbonic anhydrase 2 (Homo sapiens) (UniProt P00918); test: CAII small-molecule binders, profiling panel, biochemical, small-molecule microarray, Alexa647-labelled CAII (AID 1122); conditions: CAII-A647 binding fluorescence, higher = more signal
# [5] = COS7 lysate on small-molecule microarray, probe aHis, 635 nm (AID 1123); conditions: COS7 cell lysate, fluorescence, higher = more signal;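 note: z-score combines 667nm fluorescence intensity with signal-to-noise per printed compound spot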
# [6] = compound binding in COS7 lysate, probe aLAP1, primary screen, cell lysate, small-molecule microarray (AID 1124); conditions: probe aLAP1, fluorescence, higher = more signal;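 note: lysate comes from COS7 cells expressing LAP1 and is applied at 0.3 µg/mL; score merges spot fluorescence near 667 nm with signal-to-noise over triplicate slides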
# Sam68 (KHDRBS1) = test: Sam68 small-molecule binders, primary screen, biochemical, small-molecule microarray, 635 nm fluorescence (AID 1125); conditions: small-molecule microarray binding, higher = more signal;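 note: score merges 667 nm channel intensity with signal to noise over triplicate slides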
# [7] = system: Chordin-like protein 2 (CHRDL2); test: CHRDL2 small-molecule binders, primary screen, biochemical, small-molecule microarray, 635 nm fluorescence (AID 1126); conditions: small-molecule microarray binding, fluorescence 635 nm; higher = more signal;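 note: printed compound slides probed with Chrdl2 protein at 4 µg/mL for 1 h at 4 C; score merges 667 nm emission intensity with signal to noise over three replicate slides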
# [8] = target: Concanavalin-A (Canavalia ensiformis) (UniProt P02866); test: ConA small-molecule binders, primary screen, artefact control for SMM control protein annotation, biochemical, small-molecule microarray, Alexa647 label, 635 nm (AID 1127); conditions: ConA-A647 binding fluorescence, higher = more signal;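 note: z combines 667 nm emission intensity with signal-to-noise across three replicate slides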
# Sequence of Concanavalin-A (Canavalia ensiformis) (P02866 whole entry, looked up): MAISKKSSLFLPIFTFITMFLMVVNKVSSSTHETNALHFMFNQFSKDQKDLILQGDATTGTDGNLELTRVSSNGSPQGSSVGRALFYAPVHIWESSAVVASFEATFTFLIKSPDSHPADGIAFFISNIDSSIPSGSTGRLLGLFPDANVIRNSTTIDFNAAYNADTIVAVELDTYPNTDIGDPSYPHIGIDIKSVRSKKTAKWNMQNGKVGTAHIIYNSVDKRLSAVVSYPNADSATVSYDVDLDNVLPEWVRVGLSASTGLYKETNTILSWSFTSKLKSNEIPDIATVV
# Sequence of Albumin (Bos taurus) (P02769 whole entry, looked up): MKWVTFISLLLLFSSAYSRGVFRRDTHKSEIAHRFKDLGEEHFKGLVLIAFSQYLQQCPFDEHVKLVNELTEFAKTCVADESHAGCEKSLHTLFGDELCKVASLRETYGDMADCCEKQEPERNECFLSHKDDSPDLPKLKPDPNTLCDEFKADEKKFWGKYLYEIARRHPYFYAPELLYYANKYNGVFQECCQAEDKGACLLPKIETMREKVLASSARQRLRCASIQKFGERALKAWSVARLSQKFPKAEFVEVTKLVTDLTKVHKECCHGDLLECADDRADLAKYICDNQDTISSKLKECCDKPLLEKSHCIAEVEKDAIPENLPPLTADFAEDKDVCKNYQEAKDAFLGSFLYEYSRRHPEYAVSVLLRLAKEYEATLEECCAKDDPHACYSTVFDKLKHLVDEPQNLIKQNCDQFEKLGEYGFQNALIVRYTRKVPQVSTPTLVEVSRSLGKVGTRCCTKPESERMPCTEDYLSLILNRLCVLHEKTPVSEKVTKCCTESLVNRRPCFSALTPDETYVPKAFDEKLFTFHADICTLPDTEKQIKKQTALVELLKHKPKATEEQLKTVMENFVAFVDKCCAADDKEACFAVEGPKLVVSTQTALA
Structure (SMILES),composite z-score (Albumin (Bos taurus)),composite Z-score [1],composite z-score [2],composite z-score [3],composite z-score [4],composite z-score [5],composite z-score [6],composite z-score (Sam68 (KHDRBS1)),composite z-score [7],composite z-score [8]
COc1ccc(C(=O)Nc2ccc3c(c2)[C@]2(O[C@@H](CCO)[C@H]([Si](C)(C)c4ccc(OC)cc4)[C@H]2C)C(=O)N3Cc2ccccc2)cc1,-0.58,0.131 (inactive),-0.242,-0.135,0.0277,-0.0175,-0.352,1.01,0.845,0.908
Cc1ccc(S[C@]2(C(=O)NCCN3CCOCC3)CC(=O)N(C3Cc4ccccc4C3)[C@@H]2c2ccc(CO)cc2)cc1,0.0022,0.39 (inactive),-0.159,-0.0745,0.66,2.08,0.0297,0.151,-0.373,0.152
C[C@@]1([C@@H](NC(=O)c2cccs2)c2ccc(-c3ccccc3)cc2)C[C@H]1C1CCCCC1,0.0881,0.0169 (inactive),-0.0027,-0.343,0.786,3.02,-0.165,-0.307,-0.237,-0.419
CN(C)C(=O)[C@]1(Cc2ccccc2N=[N+]=[N-])N=C(c2ccc(OCCCO)cc2)O[C@@H]1c1ccccc1CN=[N+]=[N-],0.828,-0.136 (inactive),0.473,-0.0349,0.684,2.53,0.635,1.3,-0.21,0.875
COC(=O)[C@@]1(Cc2ccc(F)cc2)[C@H]2c3cc(C(=O)N(C)C)n(CCSCCO)c3C[C@H]2CN1C(=O)c1ccccc1,1.04,0.116 (inactive),0.0179,-0.0568,0.726,2.15,0.96,0.584,0.191,-0.103
C=CCNC(=O)[C@H]1[C@@H]2C(=O)O[C@@H](c3ccccc3)[C@@H](c3ccccc3)N2[C@@H](c2ccc(OCCO)cc2)[C@]12C(=O)N(C(=O)OCCOC)c1ccc(C#CC3=CCCCC3)cc12,0.401,0.495 (inactive),0.0813,-0.109,0.643,1.34,0.737,1.31,0.399,1.12
O=C1C[C@@](C(=O)NCc2ccccc2)(c2ccc([N+](=O)[O-])cc2)[C@@H](c2ccc(CO)cc2I)N1C1CCCCC1,-0.13,-0.0966 (inactive),0.446,0.202,0.448,1.15,-0.0355,1.23,0.633,0.957
CC1CC/C=C\[C@H]2OC34C=CCN(Cc5ccccc5)C(=O)[C@H]3N(CCO)C(=O)[C@@H]4C2C(=O)O1 (stereo not given in full),-0.897,0.461 (inactive),-0.0984,-0.154,0.873,0.368,1.29,0.386,-0.793,-0.315
Cc1ccc(C(C)CC(O)C2C=CC3C(=O)N(Cc4ccccc4)C(=O)C3N2n2cnnc2)o1 (stereo not given),1.03,0.391 (inactive),1.3,0.654,0.461,1.7,0.704,1.12,-0.377,1.17
COC(=O)[C@H]1N=C(c2ccc(OCCCO)cc2)O[C@H]1c1ccccc1CN=[N+]=[N-],0.394,-0.391 (inactive),0.23,-0.0174,0.41,1.78,0.427,0.0826,-0.935,0.8
C=C(COC)/C(=C/C[C@@H](OC(=O)c1ccncc1)c1cccc(OCCO)c1)c1cc(C(=O)OC)ccc1OC,-0.431,0.135 (inactive),0.0297,-0.147,0.646,-0.0596,0.996,1.24,0.699,0.206
Cc1ccc(N2C(=O)c3ccccc3[C@](C)(C(=O)NC(C)C)[C@@H]2c2ccc(CO)cc2)nc1,-0.546,-1.02 (inactive),-0.571,-0.183,0.706,1.64,-0.699,-1.55,-1.13,-1.73
COCCOC(=O)N1C(=O)[C@@]2(c3cc(C#CCCO)ccc31)[C@H](c1ccc(OCCO)cc1)N1[C@H](c3ccccc3)[C@H](c3ccccc3)OC(=O)[C@H]1[C@@H]2C(=O)N1CCc2cc(OC)c(OC)cc2C1,-0.627,0.443 (inactive),0.0893,-0.0731,0.239,1.06,1.48,1.31,0.559,1.08
CN(C)C(=O)[C@@]1(Cc2ccccc2N=[N+]=[N-])N=C(c2ccc(OCCCO)cc2)O[C@H]1c1ccccc1N=[N+]=[N-],0.89,0.167 (inactive),0.277,0.083,0.565,1.65,0.372,1.33,0.325,0.819
